In PubChem BioAssay:
The source made the active and inactive calls.

How the values were obtained:
[1] = E. coli DRC41 culture turbidity changes, primary screen, E. coli filamentation inducer project, strain DRC41, OD650, 48 h (AID 1152);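 further: E. coli MC1000 strain DRC41 lacking acrAB efflux pump and sulA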; settings: E. coli DRC41 (acrAB sulA), higher = more signal, called active from +8 up or from −8 down
[2] = small-molecule binders of probe aLefty1, primary screen, biochemical, small-molecule microarray, 635/667 nm fluorescence (AID 1153); settings: higher = more signal;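 further: score merges spot fluorescence with signal-to-noise ratio from the scanned slide images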
[3] = PSAC antagonists in infected red cells, primary screen, cell-based, P. falciparum Indochina, OD700, 1 h (AID 1154); settings: P. falciparum Indochina infected RBC osmotic lysis, higher = more signal, called active from +8 up or from −8 down
[4] = PSAC antagonists in infected red cells, primary screen, cell-based, P. falciparum Indochina, OD700, 2 h (AID 1155);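 further: lysis reports solute entry through the parasite surface anion channel PSAC; channel blockers reduce lysis of infected cells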; settings: P. falciparum Indochina infected erythrocytes, osmotic lysis OD700; higher = more signal, called active from +8 up or from −8 down
[5] = osmotic lysis modulators in infected erythrocytes, primary screen, PSAC antagonist project, cell-based, P. falciparum Indochina, OD700, 3 h (AID 1156); settings: higher = more signal, called active from +8 up or from −8 down
[6] = PSAC antagonists in infected red cells, primary screen, cell-based, P. falciparum Indochina, OD700, 18 h (AID 1157); settings: P. falciparum Indochina infected erythrocytes, osmotic lysis OD700, 18 h; higher = more signal, called active from +8 up or from −8 down
[7] = modulators of S6 phosphorylation in cells, primary screen, cell-based, A549, cytoblot, luminescence, serum-stimulated (AID 1158); settings: A549 phospho-S6 cytoblot, 5 h, higher = more signal;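 further: serum-stimulated A549 lung adenocarcinoma cells; signal is phosphorylated S6 detected by cytoblot immunostaining with HRP secondary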
[8] = biological target: NADPH oxidase 2 (Homo sapiens) (UniProt P04839); assay: NOX2-dependent H2O2 signal modulators, primary screen, NOX inhibitor project, cell-based, HEK293-NOX2, PMA-stimulated, Amplex Red fluorescence (AID 1159); settings: 45 min, higher = more signal, called active from +8 up or from −8 down; further: test concentration not given here
NADPH oxidase 2 (Homo sapiens), sequence (P04839 whole entry, looked up): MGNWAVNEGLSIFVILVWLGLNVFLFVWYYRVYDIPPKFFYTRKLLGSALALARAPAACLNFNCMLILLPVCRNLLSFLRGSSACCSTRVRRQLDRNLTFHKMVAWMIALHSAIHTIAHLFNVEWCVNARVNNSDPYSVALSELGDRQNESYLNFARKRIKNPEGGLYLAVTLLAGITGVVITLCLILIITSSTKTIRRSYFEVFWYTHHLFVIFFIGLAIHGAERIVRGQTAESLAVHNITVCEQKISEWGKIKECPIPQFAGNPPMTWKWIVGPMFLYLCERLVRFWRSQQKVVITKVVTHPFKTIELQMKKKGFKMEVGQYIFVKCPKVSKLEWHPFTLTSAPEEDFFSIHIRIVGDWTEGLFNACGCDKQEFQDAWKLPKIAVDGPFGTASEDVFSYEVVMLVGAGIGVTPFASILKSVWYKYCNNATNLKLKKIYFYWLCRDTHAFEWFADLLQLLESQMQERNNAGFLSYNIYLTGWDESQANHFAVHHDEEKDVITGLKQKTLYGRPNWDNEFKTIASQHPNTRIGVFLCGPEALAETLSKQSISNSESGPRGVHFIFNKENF

[9] = biological target: NADPH oxidase 4 (Homo sapiens) (UniProt Q9NPH5); assay: NOX4-dependent H2O2 signal modulators, primary screen, NOX inhibitor project, cell-based, HEK293-NOX4, tetracycline-induced, Amplex Red fluorescence (AID 1160); settings: 45 min, higher = more signal, called active from +8 up or from −8 down
NADPH oxidase 4 (Homo sapiens), sequence (Q9NPH5 whole entry, looked up): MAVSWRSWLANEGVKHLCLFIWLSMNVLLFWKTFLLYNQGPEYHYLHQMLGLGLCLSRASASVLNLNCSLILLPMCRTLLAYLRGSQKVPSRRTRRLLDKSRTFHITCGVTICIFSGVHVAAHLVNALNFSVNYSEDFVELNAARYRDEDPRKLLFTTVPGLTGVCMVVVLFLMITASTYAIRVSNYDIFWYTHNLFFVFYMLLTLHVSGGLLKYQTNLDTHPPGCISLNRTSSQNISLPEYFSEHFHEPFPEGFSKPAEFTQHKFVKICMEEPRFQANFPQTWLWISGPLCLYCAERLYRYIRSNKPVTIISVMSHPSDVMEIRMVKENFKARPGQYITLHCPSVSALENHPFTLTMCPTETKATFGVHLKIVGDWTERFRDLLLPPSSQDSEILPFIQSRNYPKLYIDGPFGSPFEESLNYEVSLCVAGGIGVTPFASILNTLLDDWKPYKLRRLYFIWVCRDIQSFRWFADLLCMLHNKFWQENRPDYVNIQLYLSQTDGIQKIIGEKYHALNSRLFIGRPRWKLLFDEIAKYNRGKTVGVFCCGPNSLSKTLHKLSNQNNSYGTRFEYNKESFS

[10] = biological target: NADPH oxidase 5 (Homo sapiens) (UniProt Q96PH1); assay: NOX5-dependent H2O2 signal modulators, primary screen, NOX inhibitor project, cell-based, HEK293-NOX5, Amplex Red fluorescence (AID 1161); settings: HEK293-NOX5, ionomycin, 45 min, higher = more signal
NADPH oxidase 5 (Homo sapiens), sequence (Q96PH1 whole entry, looked up): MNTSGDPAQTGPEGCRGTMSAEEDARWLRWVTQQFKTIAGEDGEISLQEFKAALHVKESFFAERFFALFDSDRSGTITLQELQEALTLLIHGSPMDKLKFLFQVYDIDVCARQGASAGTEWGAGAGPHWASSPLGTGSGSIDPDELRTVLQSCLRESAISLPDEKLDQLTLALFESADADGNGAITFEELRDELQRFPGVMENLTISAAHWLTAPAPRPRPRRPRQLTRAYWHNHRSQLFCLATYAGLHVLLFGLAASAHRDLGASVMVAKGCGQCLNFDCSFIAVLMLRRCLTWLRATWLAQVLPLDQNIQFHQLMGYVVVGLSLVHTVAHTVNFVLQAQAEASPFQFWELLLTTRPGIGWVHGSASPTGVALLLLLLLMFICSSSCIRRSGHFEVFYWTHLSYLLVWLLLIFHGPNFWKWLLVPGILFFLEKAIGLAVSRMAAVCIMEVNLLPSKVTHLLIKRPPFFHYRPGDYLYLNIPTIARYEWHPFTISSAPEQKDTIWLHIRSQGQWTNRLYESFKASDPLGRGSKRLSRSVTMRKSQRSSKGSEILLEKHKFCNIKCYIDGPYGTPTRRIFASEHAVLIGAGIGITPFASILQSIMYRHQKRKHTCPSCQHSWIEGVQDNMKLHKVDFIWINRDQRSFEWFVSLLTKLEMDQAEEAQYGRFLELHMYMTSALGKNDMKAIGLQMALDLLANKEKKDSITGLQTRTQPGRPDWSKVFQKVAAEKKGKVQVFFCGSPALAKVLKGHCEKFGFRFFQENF

[11] = A549 cell viability effects, profiling panel, calcein-AM fluorescence, 48 h, basal (AID 1162); settings: higher = more signal; further: test concentration not given here
[12] = adipocyte viability effects, profiling panel, cell-based, 3T3-L1 adipocytes, calcein-AM fluorescence, 48 h, basal (AID 1163); settings: 3T3-L1 adipocytes viability, higher = more signal; further: test concentration not given here
[13] = HepG2 cell viability effects, profiling panel, calcein-AM fluorescence, 48 h, basal (AID 1164); settings: higher = more signal; further: test concentration not given here
[14] = MM1S cell viability effects, profiling panel, calcein-AM fluorescence, 48 h, basal (AID 1165); settings: higher = more signal;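 further: viability of MM1S multiple myeloma cells under basal unstimulated conditions; test concentration not given here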
[15] = basal RPMI8226 viability, no added stimulus, profiling panel, cell-based, calcein-AM fluorescence, 48 h, PK04 Diversity Set (AID 1166); settings: RPMI8226 myeloma viability, higher = more signal;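 further: cells grown under basal conditions without added stimulus; test concentration not given here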
[16] = basal HepG2 mitochondrial membrane potential changes, profiling panel, cell-based, JC-1 fluorescence, 24 h, 100 nL compound (AID 1167); settings: higher = more signal; further: test concentration not given here
[17] = basal 3T3-L1 adipocyte mitochondrial potential changes, profiling panel, cell-based, JC-1 fluorescence, 3T3-L1 adipocytes, 24 h, 100 nL compound (AID 1168); settings: JC-1 mitochondrial fluorescence, higher = more signal, called active from +8 up or from −8 down; further: test concentration not given here
[18] = basal RPMI8226 mitochondrial membrane potential changes, profiling panel, cell-based, JC-1 fluorescence, 24 h, 100 nL compound (AID 1169); settings: RPMI8226 myeloma, JC-1 mitochondrial potential fluorescence, higher = more signal; further: test concentration not given here
[19] = basal MM1S mitochondrial membrane potential changes, profiling panel, cell-based, JC-1 fluorescence, 24 h, 100 nL compound (AID 1170); settings: higher = more signal; further: test concentration not given here
[20] = A549 lung cancer cell viability effects, profiling panel, resazurin fluorescence, 24 h, PK04 Diversity Set (AID 1171); settings: higher = more signal, called active from +8 up or from −8 down; further: test concentration not given here

SMILES	z-score [1]	composite z-score [2]	z-score [3]	z-score [4]	z-score [5]	z-score [6]	z-score [7]	z-score [8]	z-score [9]	z-score [10]	z-score [11]	z-score [12]	z-score [13]	z-score [14]	z-score [15]	z-score [16]	z-score [17]	z-score [18]	z-score [19]	z-score [20]
C=CC[C@@]1(C(=O)O)N=C(c2ccc(OCCCO)cc2)O[C@@H]1c1ccccc1	0.938 (inactive)	-0.146	11.5 (active)	0.526 (inactive)	0.208 (inactive)	0.568 (inactive)	0.0003	0.0822 (inactive)	1.25 (inactive)	0.448	0.819	-0.563	1.59	0.576	-0.252	0.89	0.995 (inactive)	-0.462	-0.341	0.353 (inactive)
CO[C@H]1O[C@H](CO)[C@@H](OC(=O)c2ccc(Br)cc2)[C@@H]2OC(=O)[C@@H](Cc3ccc4ccccc4c3)C/C=C/C[C@H](Cc3ccc4ccccc4c3)C(=O)O[C@@H]12	0.689 (inactive)	-0.113	2.52 (inactive)	-0.503 (inactive)	-1.15 (inactive)	-2.1 (inactive)	1.74	1.76 (inactive)	0.00292 (inactive)	-1.77	1.12	1.26	0.564	-0.0385	-0.21	-0.122	0.497 (inactive)	-0.299	-0.179	-1.41 (inactive)
C=CCOC(=O)[C@@H]1[C@H]2C(=O)O[C@H](c3ccccc3)[C@H](c3ccccc3)N2[C@H](c2ccc(OCCOC(=O)[C@H]3C[C@H]4C(=O)N[C@@H](CCCC[N+](C)(C)C)C(=O)N4[C@H]3c3ccc(O)cc3)cc2)[C@@]12C(=O)Nc1ccc(I)cc12	-0.451 (inactive)	0.113	2.42 (inactive)	1.57 (inactive)	0.511 (inactive)	0.792 (inactive)	-0.281	1.4 (inactive)	1.06 (inactive)	1.24	-0.105	-1.19	-0.591	-0.477	-0.362	-2.03	0.178 (inactive)	-0.275	-1.13	-0.173 (inactive)
C[C@]12C(=O)N(CCCCCCO)[C@@H]3C(=O)N(c4ccc(Cl)cc4)CC=CC31O[C@@H]1/C=C\CCCOC(=O)C12 (stereo not given in full)	1.64 (inactive)	-0.25	2.61 (inactive)	-1.32 (inactive)	-0.397 (inactive)	-1.66 (inactive)	0.654	1.12 (inactive)	0.428 (inactive)	2.22	0.41	1.23	2.06	1.61	0.0929	1.09	-0.317 (inactive)	0.655	0.411	-0.0459 (inactive)
CCCc1cccc(=O)o1	-0.228 (inactive)	0.042	0.342 (inactive)	-0.831 (inactive)	-0.832 (inactive)	-1.23 (inactive)	0.274	0.685 (inactive)	-0.173 (inactive)	0.173	-0.996	0.369	-0.133	0.25	-0.316	-0.147	0.72 (inactive)	-0.417	-0.773	0.366 (inactive)
[N-]=[N+]=Nc1ccccc1[C@@H]1OC(c2ccc(OCCCO)cc2)=N[C@]1(CCS(=O)(=O)c1ccccc1)C(=O)NCCN1CCOCC1	0.0992 (inactive)	0.417	27.4 (active)	20.8 (active)	1.9 (inactive)	0.667 (inactive)	1.12	-3.49 (inactive)	-0.729 (inactive)	-1.84	0.652	1.37	-0.229	0.351	-1.58	0.0652	-0.783 (inactive)	-0.465	-1.2	0.465 (inactive)
CC(C)CNC(=O)[C@@H]1c2ccccc2C(=O)N(Cc2cc(F)cc(C(F)(F)F)c2)[C@H]1c1ccc(CO)cc1	2.9 (inactive)	0.0571	2.62 (inactive)	0.649 (inactive)	1.27 (inactive)	-0.111 (inactive)	0.207	-0.453 (inactive)	0.967 (inactive)	0.52	2.21	-0.979	1.37	-0.215	0.857	2.31	0.299 (inactive)	-0.137	0.205	0.317 (inactive)
CC1CC/C=C\[C@H]2OC34C=CCN(C(C)C)C(=O)[C@H]3N(CCCCCO)C(=O)[C@@H]4C2C(=O)O1 (stereo not given in full)	0.881 (inactive)	-0.15	-0.54 (inactive)	0.0524 (inactive)	0.66 (inactive)	0.427 (inactive)	-0.61	0.745 (inactive)	-0.338 (inactive)	1.05	1.85	0.601	0.29	1.84	-1.4	0.583	0.633 (inactive)	-0.137	1.9	0.98 (inactive)
CC(C)N1C(=O)[C@@]2(c3ccc([N+](=O)[O-])cc3)CC(=O)N(C3CCCCC3)[C@@H]2c2ccc(CO)cc21	0.0586 (inactive)	-0.672	-0.716 (inactive)	-0.465 (inactive)	-0.393 (inactive)	-0.334 (inactive)	0.254	-0.898 (inactive)	-0.363 (inactive)	-0.316	-0.0841	-0.0435	-0.647	-0.331	0.311	-0.0357	-0.14 (inactive)	-0.0593	-0.843	2.09 (inactive)
